The panel holds about 83,000 compounds, 20% with a hit somewhere; the sample as a whole holds those more often.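 Treatment: one concentration, 48 hours, 96-well format. Scoring: percent growth, with anything below 10 considered active.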 Values without a mark were called inactive. The source made the active and inactive calls.
Experiments:
Experiment in all cases: NCI-60 one-dose screen, 48 h (100 = growth as untreated, 0 = no growth, -100 = all killed)
Conditions in all cases: 10 µM unless noted
NCI-H226 lung = system: NCI-H226 lung
NCI-H322M lung = system: NCI-H322M lung
HOP-62 NSCLC = system: HOP-62 NSCLC
NCI-H460 lung = system: NCI-H460 lung
HOP-92 NSCLC = system: HOP-92 NSCLC
NCI-H522 lung = system: NCI-H522 lung
A549/ATCC NSCLC = system: A549/ATCC NSCLC
786-0 renal = system: 786-0 renal
COLO 205 colon = system: COLO 205 colon
DU-145 prostate = system: DU-145 prostate

Row | SMILES | growth (NCI-H226 lung) | growth (NCI-H322M lung) | growth (HOP-62 NSCLC) | growth (NCI-H460 lung) | growth (HOP-92 NSCLC) | growth (NCI-H522 lung) | growth (A549/ATCC NSCLC) | growth (786-0 renal) | growth (COLO 205 colon) | growth (DU-145 prostate)
1 | NS(=O)(=O)c1cccc(Nc2nc(SCC(=O)c3ccc([N+](=O)[O-])cc3)nc3ccccc23)c1 | -20.9% (active) | 82.7% | 71.9% | 36.3% | 52% | 19.3% | 70.6% | 44.6% | 83.1% | 42.8%
2 | COc1ccc(C(=O)/C=C/c2ccc(OCc3ccc(C)cc3)c(OC)c2)cc1OC | 59.2% | 70.4% | 101% | 60.1% | 60.6% | 72.3% | – | 83.7% | 95.3% | 70.3%
3 | COc1ccc(Cc2nn(CC(=O)N/N=C/c3ccc(Cl)cc3)c(=O)c3c(C)noc23)cc1 | 69.8% | 94.8% | 70.4% | 64.9% | 89.5% | 74.4% | – | 52.6% | 102% | 93%
4 | CC(=O)Nc1cc(F)cc(-c2ccc3[nH]cc(-c4ccccc4)c3n2)c1 | 30.9% | 33.4% | 3.09% (active) | 3.95% (active) | 0.206% (active) | -67.6% (active) | – | 1.48% (active) | -68.2% (active) | 39.8%
5 | N#Cc1c(-c2ccc(Cl)cc2)nc(SCc2ccc([N+](=O)[O-])cc2)nc1N1CCNCC1 | 85.2% | 40.5% | 57.1% | -66.6% (active) | -8.29% (active) | 64.1% | 5.31% (active) | -50% (active) | -82% (active) | 0.384% (active)
6 | Fc1ccc(-c2cc3nc(C(Cl)Cl)nc(-c4ccc(Cl)cc4)n3n2)cc1 | 78.9% | -44.9% (active) | -25.8% (active) | -66.3% (active) | 24.7% | 30.3% | – | 47.4% | -56.6% (active) | -23% (active)
7 | CC(C)(C)Nc1nc2c(OCCc3ccccc3)cccn2c1-c1cccc(F)c1 | -7.74% (active) | 20.1% | -33.2% (active) | -11% (active) | -27% (active) | -0.543% (active) | 12.3% | 5.13% (active) | -75% (active) | 22.7%
8 | CO/N=C1\CCc2c(sc(NC(=O)c3cccc(C(F)(F)F)c3)c2C(N)=O)C1 | -10.4% (active) | 19.9% | -0.189% (active) | 2.77% (active) | -12.7% (active) | 26.5% | – | 1.79% (active) | 72.6% | 52.9%
9 | C#Cc1nc(C2=C(C)C(O)CC2)cs1 (configuration not stated) | 110% | 111% | 103% | 113% | 115% | 97.2% | – | -87.8% (active) | 118% | 110%
10 | COc1cccc(NC2=CC(=O)C(C)=C(C)C2=O)c1 | 97% | 102% | 106% | 101% | 104% | 49.8% | 101% | 95.8% | 103% | 113%
11 | CC1=C(C)C(=O)C(Nc2cccc(C(F)(F)F)c2)=C(Cl)C1=O | 90.9% | 101% | 91% | 94.9% | 48.9% | 17.7% | – | 102% | 102% | 99.7%
12 | COc1cc(OC)c(C2C(Cl)C(=O)N2Nc2ncnc3ccccc23)cc1OC (configuration not stated) | 90.3% | 92.3% | 100% | 107% | 102% | 94.2% | 105% | 98.6% | 125% | 109%
13 | O=c1[nH]c2ccccc2cc1CSc1ccccc1Nc1nccc(-c2ccc(C(F)(F)F)cc2)n1 | 56.8% | 90.5% | 78.5% | 40.8% | 20.5% | 80% | – | 45.4% | 104% | 73.4%
14 | COc1ccc(/C=N/Nc2ccnc3cc(Cl)ccc23)cc1Cl | 69% | -64.1% (active) | -42.9% (active) | -79% (active) | -57.6% (active) | -73.7% (active) | -41.6% (active) | -94.9% (active) | -82.7% (active) | -57% (active)
15 | COC(=O)C(C)NS(=O)(=O)/N=C1\NC(=O)NC1=C(Cl)Cl (configuration not stated) | 106% | 102% | 111% | 113% | 107% | 101% | – | 103% | 115% | 109%
16 | C#Cc1nc(C2=C(C)C(=O)/C(=N/OC(C)=O)C2)cs1 | 107% | 101% | 88.5% | 98.5% | 50% | 82.6% | – | -94.5% (active) | 119% | 85.7%
17 | C=CCn1c(SCC(=O)c2ccc(Br)cc2)nnc1-c1c[nH]c2ccccc12 | 90.1% | 99.5% | 103% | 106% | 91.4% | 96.3% | – | 98.6% | 108% | 106%
18 | Cc1cc(C(NC(=O)CCCCCNc2cccc3c2C(=O)N(C2CCC(=O)NC2=O)C3=O)c2cccnc2)c(O)c2ncccc12 (configuration not stated) | 14.2% | 3.62% (active) | 10.2% | 13.6% | -3.51% (active) | 23.4% | 28% | 9.13% (active) | 2.37% (active) | 34.8%
19 | COc1ccc(-n2c(SCC(=O)Nc3ccc(-c4nc5ccccc5[nH]4)cc3)nc3ccccc3c2=O)cc1 | 48.5% | 51.9% | 89.4% | -55.9% (active) | -33.3% (active) | -32.9% (active) | -24.4% (active) | -95.4% (active) | 77.5% | 6.71% (active)
20 | COC(=O)c1ccc(NC(=S)N2CCc3ccc([N+](=O)[O-])cc3C2)cc1O | 100% | 101% | 91.3% | 114% | 99.7% | 99% | 106% | 109% | 105% | 112%
21 | Clc1ccc2oc3c(OCCCn4ccnc4)c4ccccc4nc3c2c1 | 88.5% | 73.2% | 87.4% | 32.6% | 53% | 44% | – | 46.5% | 36% | 64.1%
22 | C[C@@H]1CN(c2ccc3ncc(C#Cc4cncc(C(=O)Nc5ccc(CN6CCN(C)CC6)c(C(F)(F)F)c5)c4)n3n2)C[C@H](C)O1 | -48.8% (active) | -19.4% (active) | -30.1% (active) | -77.7% (active) | -44.4% (active) | -78.8% (active) | -82.5% (active) | -74.8% (active) | -76.8% (active) | -97.5% (active)
23 | N#Cc1nc(-c2ccccc2)oc1N1CC[C@@H](CO)C1 | 94% | 93.8% | 102% | 99.7% | 98.5% | 95.1% | 101% | 103% | 106% | 100%
24 | CN(C)CCCNc1c2ccccc2nc2c1oc1ccc(Cl)cc12 | 28.5% | 24.4% | 55.7% | 12.6% | 34.8% | 38% | – | 18.6% | 14.5% | 20.8%
25 | COc1ccc(/C=N/NC(=O)c2[nH]c3ccc(Br)cc3c2-c2ccccc2)s1 | 47.8% | 50.8% | 47.6% | 3.58% (active) | 52.1% | -30.1% (active) | 31.5% | 11.4% | -55.8% (active) | 20.4%
26 | Cc1cccc2sc(/N=C(\N)C(Cl)(Cl)Cl)nc12 | 100% | 103% | 81.5% | 100% | 101% | 95.7% | 92.2% | 93.9% | 110% | 92.2%
27 | Cc1cc2nc3c4cc(Cl)ccc4n(CC(=O)NCCN(C)C)c3nc2cc1C | 25.7% | 83.7% | 73.7% | -69.9% (active) | 57.1% | 91.8% | 89.4% | -92.4% (active) | 76.8% | 94.4%
28 | Cc1sc2nc(NCc3ccccc3Cl)[nH]c(=O)c2c1C | 88.5% | 96.6% | 93.4% | 50.4% | 91.3% | 95.3% | 84% | 91% | 113% | 98%

Reference: PubChem BioAssay (NCI)
